Measured values taken from publication PMC7862700, “An all-to-all approach to the identification of sequence-specific readers for epigenetic DNA modifications on cytosine”.

Tests used:
Assay in all cases: DAPPL (digital affinity profiling via proximity ligation, sequencing); 10 mM Tris-HCl pH 7.5, 50 mM NaCl, 1 mM DTT, 4% glycerol, room temperature, 30 min; GST-TFs on glutathione beads, 16-mer random dsDNA library, 0.1% formaldehyde crosslink after washing; high values mean tight binding
Conditions in all cases: protein: recombinant; tags: N-terminal GST; dsDNA, one strand shown
ELK1 = target: T1, ELK1 (Homo sapiens, UniProt P19419 1-428)
T1 sequence: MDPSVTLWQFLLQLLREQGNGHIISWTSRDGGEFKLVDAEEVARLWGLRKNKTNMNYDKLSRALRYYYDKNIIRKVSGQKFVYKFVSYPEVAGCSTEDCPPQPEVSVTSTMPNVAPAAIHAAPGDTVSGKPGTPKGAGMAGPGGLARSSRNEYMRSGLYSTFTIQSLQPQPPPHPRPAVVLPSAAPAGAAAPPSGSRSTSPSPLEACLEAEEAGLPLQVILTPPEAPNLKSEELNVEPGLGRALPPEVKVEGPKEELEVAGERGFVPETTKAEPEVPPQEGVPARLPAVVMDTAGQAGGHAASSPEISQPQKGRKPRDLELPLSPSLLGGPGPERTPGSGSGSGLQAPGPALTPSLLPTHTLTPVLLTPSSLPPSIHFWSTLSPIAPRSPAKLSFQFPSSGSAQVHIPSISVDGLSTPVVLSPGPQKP
In short: (§1)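 GST fusions of human transcription factors were expressed in yeast and captured with glutathione beads. Once given DNA barcodes and pooled alongside a tag-only sample, they were incubated for 30 min at room temperature with 200 nmole of a random double-stranded 16-mer DNA library in Tris/NaCl/DTT/glycerol buffer, then washed, crosslinked (0.1% formaldehyde), proximity-ligated, PCR-amplified and sequenced on an Illumina NextSeq500. The binding signal of each hexamer is its read frequency for a factor divided by its frequency for the tag-only sample.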

GABPA = target: T2, GABPA (Homo sapiens, UniProt Q06546 1-454)
T2 sequence: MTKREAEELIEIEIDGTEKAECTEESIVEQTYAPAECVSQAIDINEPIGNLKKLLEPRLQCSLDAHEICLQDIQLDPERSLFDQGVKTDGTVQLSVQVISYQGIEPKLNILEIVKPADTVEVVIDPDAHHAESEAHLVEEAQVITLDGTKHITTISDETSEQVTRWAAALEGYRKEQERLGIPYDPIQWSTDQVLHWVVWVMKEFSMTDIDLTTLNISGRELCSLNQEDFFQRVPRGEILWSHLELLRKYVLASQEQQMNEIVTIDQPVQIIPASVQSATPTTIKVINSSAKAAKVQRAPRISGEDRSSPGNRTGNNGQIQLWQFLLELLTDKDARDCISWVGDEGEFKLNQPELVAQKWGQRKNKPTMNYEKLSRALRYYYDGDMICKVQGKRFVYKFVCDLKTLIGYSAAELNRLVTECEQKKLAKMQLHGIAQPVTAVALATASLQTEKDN
In short: as §1

EHF = target: T3, EHF (Homo sapiens, UniProt Q9NZC4 1-300)
T3 sequence: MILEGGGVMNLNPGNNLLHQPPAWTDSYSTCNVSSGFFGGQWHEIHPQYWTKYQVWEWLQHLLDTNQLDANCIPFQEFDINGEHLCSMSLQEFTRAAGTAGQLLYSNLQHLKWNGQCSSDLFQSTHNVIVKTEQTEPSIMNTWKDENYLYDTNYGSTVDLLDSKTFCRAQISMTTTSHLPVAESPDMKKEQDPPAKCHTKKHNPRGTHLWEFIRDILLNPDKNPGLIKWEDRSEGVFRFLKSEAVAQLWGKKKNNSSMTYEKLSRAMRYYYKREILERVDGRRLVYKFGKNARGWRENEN
In short: as §1

ELK3 = target: T4, ELK3 (Homo sapiens, UniProt P41970 1-407)
T4 sequence: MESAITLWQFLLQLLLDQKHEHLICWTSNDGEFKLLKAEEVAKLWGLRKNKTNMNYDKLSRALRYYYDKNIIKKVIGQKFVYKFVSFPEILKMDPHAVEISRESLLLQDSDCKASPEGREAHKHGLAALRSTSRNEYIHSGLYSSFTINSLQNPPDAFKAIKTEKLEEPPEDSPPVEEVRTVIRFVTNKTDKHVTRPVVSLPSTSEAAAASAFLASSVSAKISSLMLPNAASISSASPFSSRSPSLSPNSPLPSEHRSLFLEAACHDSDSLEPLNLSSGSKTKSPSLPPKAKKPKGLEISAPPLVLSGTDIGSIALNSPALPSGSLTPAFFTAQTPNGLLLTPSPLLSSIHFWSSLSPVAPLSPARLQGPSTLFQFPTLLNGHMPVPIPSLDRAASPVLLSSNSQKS
In short: as §1

ETV5 = ETV5 (Homo sapiens, UniProt P41161 1-510)
Sequence of ETV5 (P41161 whole entry): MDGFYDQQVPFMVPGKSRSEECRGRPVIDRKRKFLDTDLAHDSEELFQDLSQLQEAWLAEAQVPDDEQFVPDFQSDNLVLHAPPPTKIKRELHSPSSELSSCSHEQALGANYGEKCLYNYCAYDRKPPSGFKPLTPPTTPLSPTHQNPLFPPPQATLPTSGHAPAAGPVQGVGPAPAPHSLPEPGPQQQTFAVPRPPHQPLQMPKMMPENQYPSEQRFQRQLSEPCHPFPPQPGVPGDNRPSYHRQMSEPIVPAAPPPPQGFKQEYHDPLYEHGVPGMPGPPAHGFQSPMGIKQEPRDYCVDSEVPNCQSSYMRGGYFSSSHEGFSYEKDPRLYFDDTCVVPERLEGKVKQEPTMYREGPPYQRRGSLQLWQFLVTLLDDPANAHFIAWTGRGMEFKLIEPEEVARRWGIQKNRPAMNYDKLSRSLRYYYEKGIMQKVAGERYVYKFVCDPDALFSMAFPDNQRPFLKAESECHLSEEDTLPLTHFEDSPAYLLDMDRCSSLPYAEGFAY
In short: as §1

SPIC = target: T5, SPIC (Homo sapiens, UniProt Q8N5J4 1-248)
T5 sequence: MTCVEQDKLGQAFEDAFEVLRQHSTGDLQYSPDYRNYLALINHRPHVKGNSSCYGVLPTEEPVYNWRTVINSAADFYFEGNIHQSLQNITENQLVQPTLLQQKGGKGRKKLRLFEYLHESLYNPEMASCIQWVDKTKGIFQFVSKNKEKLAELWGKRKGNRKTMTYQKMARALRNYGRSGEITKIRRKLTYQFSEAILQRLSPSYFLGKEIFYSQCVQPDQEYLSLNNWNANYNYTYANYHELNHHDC
In short: as §1

ELK4 = target: T6, ELK4 (Homo sapiens, UniProt P28324-2 1-405)
T6 sequence: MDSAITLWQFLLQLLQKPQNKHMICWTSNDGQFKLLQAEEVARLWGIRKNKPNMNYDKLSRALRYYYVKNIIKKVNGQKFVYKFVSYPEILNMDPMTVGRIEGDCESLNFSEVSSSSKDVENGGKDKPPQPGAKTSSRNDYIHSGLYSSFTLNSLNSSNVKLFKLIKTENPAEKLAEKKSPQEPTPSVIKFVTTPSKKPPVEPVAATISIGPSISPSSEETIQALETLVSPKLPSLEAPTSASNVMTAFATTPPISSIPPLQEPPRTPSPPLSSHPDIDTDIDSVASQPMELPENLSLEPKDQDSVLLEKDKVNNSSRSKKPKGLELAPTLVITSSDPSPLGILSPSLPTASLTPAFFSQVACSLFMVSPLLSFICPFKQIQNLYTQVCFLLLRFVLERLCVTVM
In short: as §1

ERF = target: T7, ERF (Homo sapiens, UniProt P50548 1-548)
T7 sequence: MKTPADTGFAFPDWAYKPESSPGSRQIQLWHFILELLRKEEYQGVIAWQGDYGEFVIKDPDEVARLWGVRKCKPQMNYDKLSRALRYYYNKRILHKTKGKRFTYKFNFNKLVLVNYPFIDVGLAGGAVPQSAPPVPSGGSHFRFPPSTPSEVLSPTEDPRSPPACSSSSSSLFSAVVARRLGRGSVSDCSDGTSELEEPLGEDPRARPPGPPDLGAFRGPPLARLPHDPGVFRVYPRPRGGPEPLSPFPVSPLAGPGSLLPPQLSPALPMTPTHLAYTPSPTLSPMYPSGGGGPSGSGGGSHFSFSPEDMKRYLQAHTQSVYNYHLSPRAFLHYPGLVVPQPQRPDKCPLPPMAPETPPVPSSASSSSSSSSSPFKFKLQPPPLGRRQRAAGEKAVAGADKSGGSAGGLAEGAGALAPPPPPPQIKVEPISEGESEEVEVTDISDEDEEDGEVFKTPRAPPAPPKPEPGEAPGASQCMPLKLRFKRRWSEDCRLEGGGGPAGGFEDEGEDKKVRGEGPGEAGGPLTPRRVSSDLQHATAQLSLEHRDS
In short: as §1

ETS2 = target: T8, ETS2 (Homo sapiens, UniProt P15036 1-469)
T8 sequence: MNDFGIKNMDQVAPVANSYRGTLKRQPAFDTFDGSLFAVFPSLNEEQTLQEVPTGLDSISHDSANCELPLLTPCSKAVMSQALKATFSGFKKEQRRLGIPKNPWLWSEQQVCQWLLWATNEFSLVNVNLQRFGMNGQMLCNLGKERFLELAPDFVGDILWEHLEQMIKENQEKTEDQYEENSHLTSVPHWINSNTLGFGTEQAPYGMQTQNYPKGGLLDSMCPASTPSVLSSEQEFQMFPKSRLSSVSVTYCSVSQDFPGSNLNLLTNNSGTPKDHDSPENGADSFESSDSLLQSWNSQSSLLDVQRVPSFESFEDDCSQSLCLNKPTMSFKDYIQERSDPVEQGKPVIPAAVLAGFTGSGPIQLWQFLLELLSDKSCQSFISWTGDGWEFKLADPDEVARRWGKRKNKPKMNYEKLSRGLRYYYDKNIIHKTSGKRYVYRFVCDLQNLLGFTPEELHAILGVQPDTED
In short: as §1

SPDEF = target: T9, SPDEF (Homo sapiens, UniProt O95238 1-335)
T9 sequence: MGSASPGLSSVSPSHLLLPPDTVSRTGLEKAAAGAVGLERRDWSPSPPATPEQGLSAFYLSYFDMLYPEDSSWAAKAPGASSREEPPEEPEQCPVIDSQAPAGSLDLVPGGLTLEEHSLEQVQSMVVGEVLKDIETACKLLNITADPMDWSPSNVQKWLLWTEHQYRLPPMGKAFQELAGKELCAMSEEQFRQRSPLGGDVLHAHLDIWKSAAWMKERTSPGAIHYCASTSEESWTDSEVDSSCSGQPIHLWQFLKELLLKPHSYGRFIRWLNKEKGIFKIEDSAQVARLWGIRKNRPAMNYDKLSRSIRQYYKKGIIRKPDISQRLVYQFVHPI
In short: as §1

ETV7 = target: T10, ETV7 (Homo sapiens, UniProt Q9Y603 1-341)
T10 sequence: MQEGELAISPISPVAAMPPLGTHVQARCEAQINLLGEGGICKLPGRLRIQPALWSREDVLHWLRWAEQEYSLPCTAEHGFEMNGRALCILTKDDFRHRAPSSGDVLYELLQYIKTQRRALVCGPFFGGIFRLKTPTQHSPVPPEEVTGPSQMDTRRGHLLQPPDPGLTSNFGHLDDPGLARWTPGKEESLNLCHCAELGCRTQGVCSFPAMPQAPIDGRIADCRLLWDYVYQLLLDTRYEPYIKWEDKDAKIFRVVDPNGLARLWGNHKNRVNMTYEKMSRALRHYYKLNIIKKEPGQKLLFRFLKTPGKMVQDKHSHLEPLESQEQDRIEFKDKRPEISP
In short: as §1

Which binding signal (ELK1) does the source give for ATAGGG here?
The binding signal was 1.01 fold enrichment (6-mer frequency, TF over GST control).

And the binding signal (GABPA)?
Its binding signal is 1.03 fold enrichment (6-mer frequency, TF over GST control).

And the binding signal (EHF)?
Its binding signal is 1.01 fold enrichment (6-mer frequency, TF over GST control).

And the binding signal (ELK3)?
Its binding signal is 1.06 fold enrichment (6-mer frequency, TF over GST control).

And the binding signal (ETV5)?
Its binding signal is 1.03 fold enrichment (6-mer frequency, TF over GST control).

What about the binding signal (SPIC) of the same sequence?
The binding signal was 1.08 fold enrichment (6-mer frequency, TF over GST control).

What about the binding signal (ELK4) of the same sequence?
The binding signal was 1.06 fold enrichment (6-mer frequency, TF over GST control).

What about the binding signal (ERF) of the same sequence?
The binding signal was 1.14 fold enrichment (6-mer frequency, TF over GST control).

And the binding signal (ETS2)?
The binding signal was 1.01 fold enrichment (6-mer frequency, TF over GST control).

What about the binding signal (SPDEF) of the same sequence?
The binding signal was 1.01 fold enrichment (6-mer frequency, TF over GST control).

And the binding signal (ETV7)?
Its binding signal is 1.09 fold enrichment (6-mer frequency, TF over GST control).
